High-throughput results as filed in PubChem BioAssay.
AMA1 RON2 block: AMA1-RON2 (P. falciparum) interaction inhibition; AlphaScreen AMA1-biotinylated RON2 peptide binding; hit rate 0.2% among 360,000; Potency, µM (titrated, usually from 58.2 µM), for inactives: at the top dose activity change, negative = inhibition, hits mostly inhibitors;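 note: potency is the fitted concentration of half-maximal effect; 0% = vehicle wells and -100% = peptide control; nearly all actives have a fitted effect of over 45% in size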
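AMA1 (3D7) with his tag at 25 nM final met compounds first, then biotinylated RON2 peptide at 25 nM; detection used donor plus acceptor beads, 10 µg/mL apiece, read by AlphaScreen after 30 min at room temperature.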
Shiga toxin inh: inhibitors of Shiga toxin in Vero cells; Vero cells, Shiga toxin protein synthesis inhibition reporter; inhibition, % at 38.7 µM; hit rate 9.2% among 290,000; in the data active = inhibition mostly above about 28%, no sharp cut-off; inactive = mostly below about 43%; note: 0% is about no effect
CHX counter: counter-screen for Shiga toxin inhibitors: cycloheximide protein synthesis inhibition; cell reporter, cycloheximide protein synthesis inhibition counterscreen; max response, %; hit rate 12% among 300,000; in the data active = max response mostly above about 13%, no sharp cut-off; inactive = mostly below about 14%; note: read at 38.3 µM for the half of the compounds with a filed dose; 0% is about no effect
AmpC no deterg: AmpC beta-lactamase inhibition without detergent; P00811; AmpC nitrocefin hydrolysis, absorbance 480 nm, 0.0001% Triton; Potency, µM (highest dose often 57.1 µM), for the others: at the top dose activity change, negative = inhibition, actives largely listed as inhibitors; hit rate 0.52% among 330,000;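 note: potency is the fitted concentration of half-maximal effect; plate controls were no compound for no effect and no enzyme for full effect; nearly all actives have a fitted effect of over 20% in size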
Target sequence (P00811 whole entry, looked up): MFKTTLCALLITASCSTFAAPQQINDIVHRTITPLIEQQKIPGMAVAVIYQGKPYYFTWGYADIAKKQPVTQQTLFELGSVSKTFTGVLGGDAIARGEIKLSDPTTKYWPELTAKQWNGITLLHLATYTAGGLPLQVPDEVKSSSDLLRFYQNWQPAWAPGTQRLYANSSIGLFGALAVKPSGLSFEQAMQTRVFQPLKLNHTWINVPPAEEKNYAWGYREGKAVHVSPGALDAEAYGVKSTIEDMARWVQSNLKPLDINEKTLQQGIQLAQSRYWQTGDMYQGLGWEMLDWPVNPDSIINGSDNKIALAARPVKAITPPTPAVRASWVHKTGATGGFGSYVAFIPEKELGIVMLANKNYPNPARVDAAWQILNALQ
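AmpC (5.3 nM in the dispensed reagent) in 20 mM phosphate pH 7.0 with 0.01% (detergent screen) or 0.0001% Triton X-100 was preincubated with compounds for 15 min at room temperature. Nitrocefin was then added from an 800 uM solution, and hydrolysis was followed at 480 nm.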
SARS PLpro yeast: SARS-CoV PLP inhibition in yeast | S. cerevisiae expressing SARS-CoV PLpro, growth rescue | Potency, µM (doses to about 32.9 µM), for the others: at the top dose activity, positive = growth rescue, actives largely listed as activators | hit rate 0.19% among 330,000; calls by dose curve; note: potency is the fitted concentration of half-maximal effect; 0% is about no effect; nearly all actives have a fitted effect of over 55% in size
AmpC detergent: AmpC beta-lactamase inhibition with detergent present | AmpC hydrolysis of nitrocefin, absorbance 480 nm, 0.01% Triton | hit rate 0.041% among 370,000 | Potency, µM (titrated, usually from 114 µM), inactives show top-dose activity change, negative = inhibition, most hits filed as inhibitors;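 note: potency is the fitted concentration of half-maximal effect; 0% = no-compound wells and -100% = no-enzyme wells; nearly all actives have a fitted effect of over 25% in size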
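AmpC (5.3 nM in the dispensed reagent) in 20 mM phosphate pH 7.0 with 0.01% (detergent screen) or 0.0001% Triton X-100 was preincubated with compounds for 15 min at room temperature. Nitrocefin was then added from an 800 uM solution, and hydrolysis was followed at 480 nm.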
* marks the source's active call; other numbers are inactive results; ? = inconclusive; . = no result given; ! = repeats disagree; [ ] = dose if it differs, or a comment. Many of the other results were omitted from the sample, so hits are more common in it than they were. Unless noted, calls come from the whole dose curve; as a rule, active = well fitted curve in the direction sought with a large enough effect; inconclusive = small, poorly fitted or top-dose-only effect, or another doubt; inactive = no such curve, though single readings can be large; an effect the other way counts as inactive or inconclusive.

SMILES | AMA1 RON2 block | Shiga toxin inh | CHX counter | AmpC no deterg | SARS PLpro yeast | AmpC detergent
CCCC(=O)NC(c1ccc(OC)cc1)c1ccc2cccnc2c1O (centres undefined) | -28% | -1 | -2 | -3% | -4% | -7%
O=C1C2C3C=CC(C4CC34)C2C(=O)N1/N=C/c1ccc(-c2ccc(F)cc2[N+](=O)[O-])o1 (centres undefined) | ? | 14 | 31* | -11% | 16% | -1%
CC1(C(=O)OCC(=O)Nc2ccc3ccccc3c2)CC1(Cl)Cl (centres undefined) | 0% | 64* | 37* | -39% | -15% | 8%
O=[N+]([O-])c1ccc(NC(c2ccccc2)c2ccc3cccnc3c2O)cc1 (centres undefined) | 69% | . | . | . | . | .
Fc1cccc2sc(Nc3nc4cc5c(cc4s3)OCCO5)nc12 | 17%[2.32 µM] | 96* | 51* | -15% | -19% | 1%
Cc1ccc(Oc2ncc(CN3CC(C)OC(C)C3)s2)cc1 (centres undefined) | -8% | 1 | 3 | 46% | 4% | -13%
COc1ccc(CCNC(=O)CSc2n[nH]c(N)n2)cc1 | 2% | 9 | 1 | -23% | 0% | 100µM*
Cc1cccc(C)c1OCCNC(=O)c1ccc2ccccc2n1 | 0% | 50 | 11 | 18% | -3% | 10%
NS(=O)(=O)c1ccc(N/N=C/c2ccc(O)c(O)c2O)c([N+](=O)[O-])c1 | ? | -4 | -2 | 7.1µM* | 9% | -13%
O=C(CSc1ncn[nH]1)NCCc1ccccc1 | 6% | 3 | 5 | -18% | 6% | 1%
N/C(=N\OC(=O)c1ccccc1F)c1ccc([N+](=O)[O-])cc1 | -12% | 39 | 30* | -18% | -3% | ?
COc1cc(/C=C2\SC(=S)N(Nc3ccccc3)C2=O)ccc1O | ? | 62* | 51* | -21% | -12% | -13%
Cc1ccc2c(c1)C(c1ccccc1)N(C(=O)c1ccccc1[N+](=O)[O-])CC(=O)N2 (centres undefined) | -9% | -17 | -5 | -17% | 0% | -5%
O=C(NC(=S)Nc1ccc(CN2CCOCC2)cc1)c1ccc([N+](=O)[O-])cc1 | 27% | -14 | 9 | -12% | 0% | -16%
COc1ccccc1C(=O)Nc1nnc(C)s1 | 4% | 81* | 39* | -11% | 6% | -1%
O=C(Cc1ccccc1)N/N=C/c1cccc([N+](=O)[O-])c1 | 10% | 12 | 9.6* | -26% | -4% | 5%
Cc1ccc(N2C(=O)N(CC(=O)N3CCc4ccccc43)C(=O)C2C)cc1 (centres undefined) | -8% | . | . | . | . | .
COc1ccccc1OCCCC(=O)NCc1ccco1 | -9% | -16 | 1 | 0% | 0% | -2%
Cc1cc(Cl)cc2sc(NC(=O)c3ccco3)nc12 | -1% | 50* | 51* | -25% | -2% | ?
COCCNC(=O)/C(=C/c1ccccc1Cl)c1ccccc1 | 6% | -3 | -2 | 4% | 18% | 2%
CCc1cc2c(SCC(=O)c3cccs3)ncnc2s1 | 51% | -15 | 16* | -31% | 0% | 1%
COC(=O)CSc1nc(NC(C)(C)C)nc(N(C)C)n1 | -3% | 107 | 33* | -9% | 2% | -6%
CCCC(C)NC(=O)c1ccc(F)cc1 (centres undefined) | 2% | 50* | 27* | -2% | 2% | -7%
O=C(Nc1nnc(-c2ccccc2F)s1)c1cccnc1 | -4% | 45* | 23* | -17% | 0% | -2%
CN(CC(=O)NCc1ccccc1Cl)S(=O)(=O)c1cccs1 | -22% | 30 | 15* | -27% | 1% | -5%
SMILES | AMA1 RON2 block | Shiga toxin inh | CHX counter | AmpC no deterg | SARS PLpro yeast | AmpC detergent
COc1ccc(/C=C/C(=O)Nc2ccccc2C(=O)NCC(c2ccc(OC)cc2)N(C)C)cc1 (centres undefined) | -6% | 39* | 10 | 96% | 0% | -1%
COc1cccc(C(=O)Nc2ccc(NC(=O)C(C)(C)C)cn2)c1 | -2% | 41* | 12* | -15% | -6% | -3%
Cn1cc(Cl)c(C(=O)OCC(=O)c2ccccc2)n1 | 4% | 36* | 27* | 2% | 0% | 3%
CC(=O)OC(C(=O)NCc1ccc2c(c1)OCO2)c1ccccc1Cl (centres undefined) | 10% | -3 | 4 | 5% | -5% | -9%
O=S(=O)(c1ccc(F)cc1)c1nc(-c2ccc(F)cc2)oc1NCCN1CCOCC1 | -4% | -21 | 1 | 109% | -3% | -10%
Clc1ccc(Nc2nc(-c3ccncc3)cs2)cc1 | 7% | . | . | . | . | .
N/C(=N\OC(=O)COc1ccc(Cl)cc1Br)c1ccncc1 | 3% | 137* | 64* | 4% | -3% | 4%
CCn1ccc(C(=O)Nc2ccsc2C(=O)OC)n1 | -14% | 9 | 19 | 19% | -9% | 5%
O=C(NCCc1ccccc1)C1CCC(CNS(=O)(=O)c2ccc(Cl)cc2)CC1 (centres undefined) | . | . | . | . | . | -7%
Cc1nn(-c2ccccc2)c(Cl)c1/C=N/NC(=O)c1ccn[nH]1 | 37% | 34 | 21* | -18% | -2% | -3%
O=C(OCn1ncc(Br)c(Br)c1=O)c1ccc(F)cc1 | -9% | 13 | 24* | -49% | -46% | -14%
Cc1cc2c(cc3c(SCc4ccc(Cl)cc4)nncn32)o1 | . | . | . | . | . | -14%
O=c1[nH]c(=O)n(CCOc2ccc(Cl)cc2)cc1Br | -3% | -12 | -2 | -8% | 6% | -4%
CCCC1(CCC)C(=O)NC(=NCCc2ccc(OC)c(OC)c2)NC1=O | -8% | -8 | 11 | -27% | -4% | -5%
C/C(=N\NC(=O)C1CC1)c1cccs1 | 4% | 5 | -3 | -1% | 18% | 0%
CCN(CC)CCCNc1nc(-c2ccccc2)nc2ccccc12 | -5% | -2 | -3 | 3% | 10% | ?
CC(=O)c1sc(NC(=O)c2ccc(F)cc2)nc1-c1ccccc1 | 10% | 60 | 25 | -12% | 1% | -3%
CCOc1ccc(S(=O)(=O)N/N=C2/CC(c3ccccc3)Oc3ccccc32)cc1 (centres undefined) | 2% | 32 | 30* | -28% | 3% | 7%
COc1ccc(OCCOCCN2CCN(C)CC2)cc1 | 7% | -1 | -3 | -2% | -1% | 3%
CCNC(=O)c1ccc(NS(=O)(=O)c2ccc3[nH]c(=O)[nH]c3c2)cc1 | -5% | 46* | 30* | -31% | -5% | 6%
